# About 11,000 (3.1%) of roughly 360,000 compounds were called active. The sample holds actives, similar compounds and a random draw of the others, so the mix is not that of the screen. Unmarked numbers belong to inactive results. No stated cut-off is given here; in the data, active means activity change below about -30%; inactive means the rest.
# Molecular target: D(1A) dopamine receptor (Homo sapiens) (UniProt P21728)
# Experiment: Antagonist of Human D 1 Dopamine Receptor: qHTS
# Conditions: HEK293 TREx D1 cells, calcium flux, dopamine EC80; at 10 µM; stronger effect = lower value
# Method in brief: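 Tetracycline-induced HEK293 Trex D1 cells, force-coupled to calcium, dye-loaded; compounds added and read 180 s, then EC80 dopamine added and calcium flux tracked kinetically another 180 s.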
# On the % scale 0 is the no-effect control and ±100 the full control effect.
# Chain of D(1A) dopamine receptor (Homo sapiens) (P21728 whole entry, looked up): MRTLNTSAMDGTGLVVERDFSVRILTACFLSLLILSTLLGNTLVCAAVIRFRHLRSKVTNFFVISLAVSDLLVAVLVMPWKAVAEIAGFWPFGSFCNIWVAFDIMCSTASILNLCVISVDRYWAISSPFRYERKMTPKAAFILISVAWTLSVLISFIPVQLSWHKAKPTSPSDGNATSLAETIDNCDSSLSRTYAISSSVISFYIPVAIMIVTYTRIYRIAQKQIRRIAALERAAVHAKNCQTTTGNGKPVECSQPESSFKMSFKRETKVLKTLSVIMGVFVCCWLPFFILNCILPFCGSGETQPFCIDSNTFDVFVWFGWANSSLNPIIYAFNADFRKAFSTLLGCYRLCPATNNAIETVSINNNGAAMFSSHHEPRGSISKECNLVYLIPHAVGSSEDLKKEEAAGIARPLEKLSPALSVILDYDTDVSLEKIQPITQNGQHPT
row,SMILES,"activity change, negative = inhibition"
1,COc1cc(OC)cc(-c2nc3nc(C)c(CCC(=O)Nc4ccc(C)cc4)c(C)n3n2)c1,-10.7%
2,COc1cccc(-c2ccc(SCC(=O)N3CCN(c4ccccc4)CC3)nn2)c1,3.13%
3,Cc1cccc(CSc2nnc(C)c(=O)n2N)c1,-16.8%
4,COc1cc(C)ccc1OCCSc1nc2ccc(NC(=O)c3ccc(C)cc3)cc2s1,5.21%
5,O=C(NCc1ccc2c(c1)CCN2C(=O)c1ccccc1)Nc1cc(F)ccc1F,1.84%
6,COC(=O)c1ccccc1NS(=O)(=O)c1ccc2[nH]c(=O)[nH]c2c1,9.8%
7,COc1cc(C(CCN2CCN(c3ccccc3)CC2)c2c(OC)cc(OC)c3ccc(=O)oc23)cc(OC)c1OC (centres undefined),-74% (active)
8,COC(=O)c1ccccc1NC(=O)CSc1nnnn1C,-7.79%
9,Cc1ccc(NC(=O)Nc2ccc3oc(C)nc3c2)cc1,-1.61%
10,Cn1nc(-c2ccccc2)c(CO)c1Sc1ccccc1,-64.5% (active)
11,O=C(CSc1nnc(Nc2ccccc2)s1)Nc1cccnc1Cl,-65.7% (active)
12,O=C(Nc1ncccc1O)c1ccc(C(=O)c2ccccc2)cc1,-8.68%
13,O=C(CNC(=O)c1ccc(Cl)c(C(F)(F)F)c1)OC(C(=O)Nc1cc(C(F)(F)F)ccc1Cl)c1ccccc1 (centres undefined),7.72%
14,COC(=O)C1(C)NC(c2ccc(F)cc2)C2C(=O)N(c3ccccc3)C(=O)C21 (centres undefined),0.925%
15,CCCN1CCc2nc(N3CCN(C)CC3)ncc2C1,-15.6%
16,Cn1nc(C(F)(F)F)c2cc(C(=O)N3CCOCC3)sc21,6.73%
17,CCCN1CCN(CCCNC(=O)Cn2nc(CC)n3c(cc4occc43)c2=O)CC1,-17.4%
18,Cc1ccc(NC(=O)CCCNC(=O)c2ccc(Cl)cc2)cc1S(=O)(=O)N1CCOCC1,-36.7% (active)
19,CC(=O)c1cccc(Nc2ccc3cc(S(=O)(=O)N4CCC(C)CC4)ccc3n2)c1,13.5%
20,Cc1c(Cl)cccc1NC(=O)Cn1cc(C(=O)c2cccs2)c2ccccc21,-23.5%
21,COc1ccc(NC(C(=O)Nc2cccc(C(C)=O)c2)c2ccccc2)cc1 (centres undefined),0.474%
22,Cc1cccc(OCCSc2nc3ccc(NC(=O)COc4ccccc4C)cc3s2)c1,5.79%
23,COc1ccc(CN2C(=O)C(NC(=O)c3cccc(C)c3)(C(F)(F)F)N=C2c2ccccc2)cc1 (centres undefined),2.79%

row,SMILES,"activity change, negative = inhibition"
1,Cc1cc(C)cc(NS(=O)(=O)c2ccc3[nH]cc(C(=O)N4CCCCC4)c(=O)c3c2)c1,-3.92%
2,COc1ccc(CCNC(=O)c2ccccc2OCc2ccccc2)cc1,-35% (active)
3,CCOc1ccc(CNC(=O)c2cc(-c3ccc(Cl)s3)nc3ccccc23)cc1,13.1%
4,CCOc1ccccc1NC(=O)Cn1nnc(C(=O)Nc2ccc(C)c(C)c2)c1N,6.21%
5,O=C(COc1ccccc1F)OCc1cc(=O)n2nc(C3CCCCC3)sc2n1,11%
6,O=C(CSc1nc2[nH]ncc2c(=O)[nH]1)Nc1ccc(F)cc1,-21.9%
7,CCc1ccccc1NC(=O)Cc1ccc(NC(=O)N2CCCCc3ccccc32)cc1,-2.99%
8,CCCN(C(=O)Cn1ncc2c([nH]c3ccc(C)cc32)c1=O)c1ccccc1C,11.2%
9,CCn1c(=O)c2cc(C(=O)NCCc3ccc(Cl)cc3)sc2c2ccccc21,3.78%
10,COc1ccc(NC2CC(=O)N(C)C2=O)cc1 (centres undefined),-35.8% (active)
11,CCCCOc1ccc(CN2C(=O)C(=O)c3cc(Br)cc(C)c32)cc1OC,-30.4% (active)
12,Cc1cc(C)cc(NC(=O)CCCc2nc(-c3ccccc3Cl)no2)c1,5.87%
13,COc1ccc(NS(=O)(=O)c2ccc(NC(=O)c3ccc(N(C)S(C)(=O)=O)cc3)cc2)cc1,3.18%
14,c1ccc(-c2cc3c(NCC4COc5ccccc5O4)ncnc3s2)cc1 (centres undefined),-18.9%
15,CCc1ccccc1NC(=O)Cn1c(=O)n(-c2cccc(C)c2)c(=O)c2c1c1cc(OC)ccc1n2C,-1.63%
16,COc1ccc(N(CC(=O)NC2CCCCCCC2)S(=O)(=O)c2c(C)nn(C)c2C)cc1,-2.1%
17,CC(C)C[C@H](NC(=O)C1CCC(CNC(=O)[C@@H]2CCCN2C(=O)OC(C)(C)C)CC1)C(=O)O (some centres undefined),-1.98%
18,Cc1ccc(NC(=O)CN2CCc3ccccc3C2)cc1C,-59.1% (active)
19,CCN1CCC(N(Cc2ccc(F)cc2)C(=O)Nc2cc(C)ccc2C)CC1,-6.08%
20,CCOC(=O)C1=C(CN2CCc3ccccc32)NC(=O)NC1c1ccc(Cl)cc1 (centres undefined),19.3%
21,CN(CC(=O)Nc1ccc(F)cc1)C(=O)c1ccc(-c2ccc(Cl)cc2)o1,-13.8%
22,CCNS(=O)(=O)c1ccc(NC(=O)Nc2cccc(OC)c2)cc1,-47.6% (active)
23,COc1ccc(-c2noc(CCCC(=O)NC3CCCC3)n2)cc1OC,-31.9% (active)

row,SMILES,"activity change, negative = inhibition"
1,COc1ccc(-c2noc(CCC(=O)N(C)c3ccccc3C)n2)cc1,-13%
2,CCc1ccc(-n2nc(C)c3c(C)cc(=O)n(CC(=O)Nc4ccc(F)cc4C)c32)cc1,-6.21%
3,Cc1ccc(Nc2nc3ccccc3nc2-n2nc(C)cc2C)c(Cl)c1,6.62%
4,Cc1cccc(N2CCN(c3ccc(C(=O)O)cc3NC(=O)c3ccccc3F)CC2C)c1 (centres undefined),20.1%
5,CCN(C(=O)c1sc2cc(OC)ccc2c1Cl)c1ccccc1,1.09%
6,Cc1cccc(N2CCN(C(=O)CCS(=O)(=O)c3ccc4c(c3)NC(=O)C(C)S4)CC2)c1C (centres undefined),-41.4% (active)
7,COc1ccc(CC(=O)N2N=C(C)CC2(O)C(F)(F)F)cc1 (centres undefined),-2.03%
8,Cc1cc(F)ccc1NC(=S)NCCc1ccccc1,-15.6%
9,CC(=O)Nc1c(C)nn(-c2ccccc2)c1N1CCC(C(=O)Nc2cc(Cl)ccc2C)CC1,-18.9%
10,CCc1nc(-c2cc(S(=O)(=O)N3CCN(c4ccc(OC)cc4)CC3)ccc2OC)no1,-58.8% (active)
11,COc1ccc(CNCCCO)cc1OC,14.1%
12,CSc1ncccc1C(=O)Nc1ccc(C)cn1,25.9%
13,CCc1ccc(C(CNc2nc(C(F)(F)F)nc3ccccc23)N(C)C)cc1 (centres undefined),26.8%
14,Cc1nn2c(=O)cc(COC(=O)c3ccccc3NC(=O)COc3ccccc3C)nc2s1,-3.25%
15,N#C/C(=C\c1ccccc1F)c1nc2ccccc2c(=O)[nH]1,-3.28%
16,CN1CCN(S(=O)(=O)c2cccc(C(=O)N3CCc4ccccc43)c2)CC1,-0.291%
17,COc1ccc(S(=O)(=O)NCc2cccn2Cc2cccc(C)c2)cc1Cl,-21.8%
18,COc1ccc(Br)cc1C1CC(=O)Nc2c1c(C)nn2-c1nc(C)cc(C)n1 (centres undefined),5.29%
19,O=C(CSc1ncn[nH]1)Nc1nsc(-c2ccccc2)n1,1.31%
20,Cc1ccc(CSc2ccc(S(=O)(=O)N3CCCCC3)cn2)cc1,2.76%
21,CCC(C(=O)Nc1cccc(-c2nc3cccnc3s2)c1C)c1ccccc1 (centres undefined),-4.82%
22,O=C(NCCc1c[nH]c2ccc(Cl)cc12)c1ccc([N+](=O)[O-])cc1,-40.2% (active)
23,O=C(NCc1ccco1)c1ccc([N+](=O)[O-])cc1Cl,-6.24%

row,SMILES,"activity change, negative = inhibition"
1,CC(C)Oc1ccc(CN2CCC(n3nccc3NC(=O)c3cccnc3)CC2)cc1,8.77%
2,C#CCOCCOCCOCCNc1nc(N2CCN(C(=O)C(Cc3ccc(O)cc3)n3cc(C(N)CC(C)C)nn3)CC2)nc(N2CCN(C(=O)C(Cc3ccc(O)cc3)n3cc(C(N)C(C)CC)nn3)CC2)n1 (centres undefined),-10.5%
3,COc1ccc(NC(=O)CSc2nnc(C3CC3)n2C)cc1S(=O)(=O)N1CCCCC1,5.62%
4,CCn1cc(C(=O)N(C)Cc2ccccc2)c(=O)c2cc(S(=O)(=O)N3CCCCCC3)ccc21,-14.7%
5,COC(=O)c1c(NC(=O)C(C)Oc2ccc(Cl)c(C)c2)sc(C)c1C (centres undefined),14.5%
6,Cc1c(CNC2CCCCC2)c(C(=O)O)c(C)n1Cc1cccc(Cl)c1,-7.13%
7,COc1ccccc1CNC(=O)COC(=O)c1sc(C)nc1C,-37.9% (active)
8,CC(C)c1ccc(Cn2c(COc3ccccc3)nc3ccccc32)cc1,0.116%
9,CN(CC(=O)Nc1ccc(Cl)cc1)C(=O)c1ccc(COc2ccccc2)cc1,3.34%
10,CC(C)c1ccc(OCC(=O)N(Cc2ccc(N(C)C)cc2)C2CCS(=O)(=O)C2)cc1 (centres undefined),12%
11,CCOc1ccccc1NC(=O)CN1CCCN(Cc2cccc(Cl)c2)S1(=O)=O,2.3%
12,NC(=O)N1CCCC1C(=O)Nc1ccc(Cl)c(Cl)c1 (centres undefined),-6.92%
13,O=C(NCCCNc1ccc([N+](=O)[O-])cc1Cl)c1ccccc1F,-30.1% (active)
14,COc1ccccc1CN(C)C(=O)C1(c2ccc(Cl)cc2)CC1,-0.3%
15,CC(=O)N1CCCc2cc(S(=O)(=O)N3CCC(C(=O)NCc4ccc(C)cc4)CC3)ccc21,12.1%
16,COC(=O)c1ccc(Oc2nc(NC(C)C)nc(SC)n2)cc1,-9.38%
17,COC(=O)c1cc(C(=O)NC(C)C2CC3CCC2C3)cc([N+](=O)[O-])c1 (centres undefined),-60.3% (active)
18,Cc1ccc(S(=O)(=O)c2nnn3c2nc(N2CCN(c4ccccn4)CC2)c2ccccc23)cc1,-20.2%
19,O=C(Nc1ccc(O)c(-c2nc3ccccc3o2)c1)c1ccc(-c2cccc(Cl)c2)o1,8.95%
20,COc1ccc(/C(N)=N/OC(=O)Cc2ccccc2)cc1,3.45%

# From PubChem BioAssay AID504652 (National Center for Advancing Translational Sciences (NCATS), 2011)
